Drawing on PubChem BioAssay, this text covers composite z-score and z-score for five compounds.

Assay [1] deals with Plasmodium falciparum Sir2 (PF13_0152, Sir2A). Description: Plasmodium falciparum Sir2A binding compounds – biochemical, small-molecule microarray, 635 nm fluorescence, primary screen (AID 1098).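 Note: score merges spot fluorescence intensity with its signal-to-noise ratio.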 As to conditions: fluorescence 635 nm, higher = more signal.
Assay [2] is described as follows: probe aDKK1 binding to arrayed compounds – biochemical, biotinylated probe, 635/667 nm fluorescence, primary screen (AID 1099).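 Note: score merges 667nm spot fluorescence with signal to noise across triplicate slides.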 The following applies: small-molecule microarray, higher = more signal.
Assay [3] is described as follows: probe aCHRDL2 binding to arrayed compounds – biochemical, biotinylated probe, 635/667 nm fluorescence, primary screen (AID 1100). As to conditions: small-molecule microarray, higher = more signal.
Assay [4] in a line: change in splice reporter luminescence, either direction, cell-based, HEK293, spliceosome inhibition project, primary screen (AID 1101).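 Note: HEK293 cells carrying a splicing-competent luciferase reporter gene; test concentration not given here.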 As to conditions: HEK293 splicing luciferase reporter, 24 h, higher = more signal, called active from +8 up or from −8 down. On the technique in general: A reporter such as luciferase makes a cellular process visible.
Assay [5] has as its target Fibroblast growth factor 10 (Homo sapiens) (UniProt O15520). Nature of the assay: compounds binding fibroblast growth factor 10 – biochemical, small-molecule microarray, 635 nm fluorescence, primary screen (AID 1102). The following applies: FGF10 binding, fluorescence 635 nm, higher = more signal.
Assay [6] has as its system glycogen synthase kinase-3 (GSK3A per assay name; protocol says GSK3B). Description: compounds binding glycogen synthase kinase-3 – biochemical, small-molecule microarray, 635 nm fluorescence, GSK3A, primary screen (AID 1103). Note: the record names both GSK3A and GSK3B. The following applies: fluorescence 635 nm, higher = more signal.
In assay [7] the target is Epidermal growth factor receptor (Homo sapiens) (UniProt P00533). Nature of the assay: compounds binding epidermal growth factor receptor – biochemical, small-molecule microarray, 635 nm fluorescence, primary screen (AID 1104).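 Note: score merges 667 nm emission intensity with spot signal to noise over triplicate slides.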 As to conditions: EGFR binding, higher = more signal.
Epidermal growth factor receptor (Homo sapiens), sequence (P00533 whole entry, looked up): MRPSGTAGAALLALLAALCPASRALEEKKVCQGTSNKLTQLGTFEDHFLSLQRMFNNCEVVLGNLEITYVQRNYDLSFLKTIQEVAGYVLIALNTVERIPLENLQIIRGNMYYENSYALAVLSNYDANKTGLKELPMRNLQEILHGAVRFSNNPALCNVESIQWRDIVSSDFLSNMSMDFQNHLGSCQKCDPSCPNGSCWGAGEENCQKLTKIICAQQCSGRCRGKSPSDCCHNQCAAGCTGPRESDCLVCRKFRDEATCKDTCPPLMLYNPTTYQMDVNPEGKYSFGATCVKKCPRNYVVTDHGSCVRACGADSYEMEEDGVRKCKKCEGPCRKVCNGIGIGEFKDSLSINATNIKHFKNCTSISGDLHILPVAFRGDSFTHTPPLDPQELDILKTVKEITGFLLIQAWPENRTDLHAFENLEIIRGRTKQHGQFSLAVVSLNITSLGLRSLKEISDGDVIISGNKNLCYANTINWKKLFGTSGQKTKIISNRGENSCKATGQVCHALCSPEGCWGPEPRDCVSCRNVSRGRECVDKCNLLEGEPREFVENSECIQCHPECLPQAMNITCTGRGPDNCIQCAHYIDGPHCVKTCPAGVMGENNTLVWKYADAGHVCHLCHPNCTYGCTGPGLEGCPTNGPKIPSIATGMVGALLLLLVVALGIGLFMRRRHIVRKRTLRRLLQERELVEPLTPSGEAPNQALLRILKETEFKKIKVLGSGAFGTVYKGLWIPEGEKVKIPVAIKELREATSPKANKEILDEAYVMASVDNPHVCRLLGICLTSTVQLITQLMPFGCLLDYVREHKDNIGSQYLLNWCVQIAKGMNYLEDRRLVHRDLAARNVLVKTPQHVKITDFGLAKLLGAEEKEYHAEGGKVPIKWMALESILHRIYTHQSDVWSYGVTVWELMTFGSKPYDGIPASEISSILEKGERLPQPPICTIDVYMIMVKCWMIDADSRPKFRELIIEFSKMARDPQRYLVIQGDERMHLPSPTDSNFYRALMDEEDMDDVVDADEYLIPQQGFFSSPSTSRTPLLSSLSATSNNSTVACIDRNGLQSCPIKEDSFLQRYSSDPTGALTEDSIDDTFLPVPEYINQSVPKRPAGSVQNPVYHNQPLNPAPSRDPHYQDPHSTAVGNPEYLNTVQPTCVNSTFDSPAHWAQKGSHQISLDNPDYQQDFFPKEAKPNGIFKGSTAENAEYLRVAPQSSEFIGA
Assay [8] has as its target Follistatin-related protein 3 (Homo sapiens) (UniProt O95633). Nature of the assay: compounds binding follistatin-related protein 3 – biochemical, small-molecule microarray, 635 nm fluorescence, primary screen (AID 1105).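 Note: score merges emission near 667 nm and signal to noise per printed spot across three slides.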 As to conditions: FSTL3 binding, higher = more signal.
The target of assay [9] is Dickkopf-related protein 1 (Homo sapiens) (UniProt O94907). Nature of the assay: small molecules binding DKK1 protein – biochemical, small-molecule microarray, 635 nm fluorescence scan, primary screen (AID 1106).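 Note: score merges emission near 667 nm with signal to noise over three replicate slides.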 The following applies: higher = more signal.
Dickkopf-related protein 1 (Homo sapiens), sequence (O94907 whole entry, looked up): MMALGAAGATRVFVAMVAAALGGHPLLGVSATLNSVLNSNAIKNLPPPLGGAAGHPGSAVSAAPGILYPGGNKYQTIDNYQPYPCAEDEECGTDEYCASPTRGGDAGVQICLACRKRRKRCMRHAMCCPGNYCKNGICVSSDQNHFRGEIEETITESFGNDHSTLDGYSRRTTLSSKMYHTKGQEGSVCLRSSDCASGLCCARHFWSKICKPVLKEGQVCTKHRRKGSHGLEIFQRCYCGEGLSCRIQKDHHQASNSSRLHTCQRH
Assay [10] deals with Inhibin beta A chain (activin A). Description: small molecules binding activin A – biochemical, small-molecule microarray, 635 nm fluorescence scan, primary screen (AID 1107).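 Note: mouse activin A protein probed at 4.33 µg/mL on printed slides; score merges bound-protein fluorescence near 667 nm with spot signal-to-noise.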 As to conditions: INHBA, higher = more signal.
Assay [11] has as its system Human papillomavirus type 1a protein E7 (residues 44-93). Description: small molecules binding HPV E7 44-93 – biochemical, small-molecule microarray, residues 44-93, 635 nm fluorescence, primary screen (AID 1108).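 Note: E7 fragment applied at 1 µg/mL in TBST for 1 h at 4 C; score combines spot fluorescence with its signal to noise ratio.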 The following applies: fluorescence 635 nm, higher = more signal.
A short description of assay [12]: hepatitis C replication reporter changes, two-sided – Huh7 cells, luciferase reporter, HCV replication inhibitor project, primary screen (AID 1109).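 Note: huh7 hepatoma cells harbouring a luciferase neomycin HCV replicon reporter; luciferase luminescence as measure of HCV replicon replication; test concentration not given here.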 The following applies: Huh7 HCV replicon luciferase reporter, 48 h; higher = more signal.
The target in assay [13] is Left-right determination factor 2 (Homo sapiens) (UniProt O00292). Nature of the assay: small molecules binding LEFTY2 protein – biochemical, small-molecule microarray, 635 nm fluorescence scan, primary screen (AID 1110). As to conditions: higher = more signal.
Left-right determination factor 2 (Homo sapiens), sequence (O00292 whole entry, looked up): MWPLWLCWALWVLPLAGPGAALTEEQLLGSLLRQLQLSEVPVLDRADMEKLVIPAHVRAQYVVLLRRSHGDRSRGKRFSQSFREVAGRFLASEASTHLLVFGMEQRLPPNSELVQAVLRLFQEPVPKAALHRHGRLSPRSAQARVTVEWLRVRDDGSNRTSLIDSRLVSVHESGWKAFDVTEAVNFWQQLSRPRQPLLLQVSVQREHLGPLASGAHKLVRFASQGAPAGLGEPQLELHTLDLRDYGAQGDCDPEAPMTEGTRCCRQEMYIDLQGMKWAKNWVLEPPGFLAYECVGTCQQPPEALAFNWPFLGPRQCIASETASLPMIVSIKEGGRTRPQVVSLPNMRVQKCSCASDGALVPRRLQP
In assay [14] the target is Calmodulin-1 (Homo sapiens) (UniProt P0DP23). Nature of the assay: small molecules binding calmodulin-1 with EGTA – biochemical, small-molecule microarray, Cy5-labelled CALM1, profiling panel (AID 1111).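 Note: labelled calmodulin applied in Tris saline Tween buffer holding calcium plus EGTA and DTT.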 The following applies: Cy5-CALM1 binding fluorescence, higher = more signal.
For assay [15] the target is unchanged. Nature of the assay: small molecules binding Ca-loaded calmodulin-1 – biochemical, small-molecule microarray, Cy5-labelled CALM1, plus calcium, artefact control for SMM control-protein annotation, profiling panel (AID 1112).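 Note: score merges spot fluorescence with signal to noise from triplicate slides.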 The following applies: Cy5-CALM1 binding fluorescence, higher = more signal.
Assay [16] in a line: probe aWnt5a binding to arrayed compounds – biochemical, biotinylated probe, 635/667 nm fluorescence, primary screen (AID 1113).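 Note: score merges 667 nm fluorescence intensity with signal-to-noise per printed feature.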 As to conditions: small-molecule microarray, higher = more signal.
A short description of assay [17]: probe aShh binding to arrayed compounds – biochemical, biotinylated probe, 635/667 nm fluorescence, primary screen (AID 1114).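 Note: probe is biotin-labelled aShh protein from a stem cell growth factor screen; measures binding of labelled protein to compounds printed on the slide; score merges feature fluorescence at 667 nm with signal-to-noise.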 As to conditions: small-molecule microarray, higher = more signal.
Assay [18] can be described thus: probe aNog binding to arrayed compounds – biochemical, biotinylated probe, 635/667 nm fluorescence, primary screen (AID 1115).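 Note: probe is biotinylated aNog protein used at 0.15 µg/mL for 1 h at 4 C; z-score combines 667 nm fluorescence of each spot with its signal to noise.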 As to conditions: small-molecule microarray, higher = more signal.
Assay [19] deals with Torsin-1A-interacting protein 1 (Homo sapiens) (UniProt Q5JTV8). Description: compound microarray binding of lysate hLAP1 – cell lysate, small-molecule microarray, COS7 lysate, 635/667 nm fluorescence, primary screen (AID 1116). As to conditions: 635 nm fluorescence, higher = more signal.
Torsin-1A-interacting protein 1 (Homo sapiens), sequence (Q5JTV8 whole entry, looked up): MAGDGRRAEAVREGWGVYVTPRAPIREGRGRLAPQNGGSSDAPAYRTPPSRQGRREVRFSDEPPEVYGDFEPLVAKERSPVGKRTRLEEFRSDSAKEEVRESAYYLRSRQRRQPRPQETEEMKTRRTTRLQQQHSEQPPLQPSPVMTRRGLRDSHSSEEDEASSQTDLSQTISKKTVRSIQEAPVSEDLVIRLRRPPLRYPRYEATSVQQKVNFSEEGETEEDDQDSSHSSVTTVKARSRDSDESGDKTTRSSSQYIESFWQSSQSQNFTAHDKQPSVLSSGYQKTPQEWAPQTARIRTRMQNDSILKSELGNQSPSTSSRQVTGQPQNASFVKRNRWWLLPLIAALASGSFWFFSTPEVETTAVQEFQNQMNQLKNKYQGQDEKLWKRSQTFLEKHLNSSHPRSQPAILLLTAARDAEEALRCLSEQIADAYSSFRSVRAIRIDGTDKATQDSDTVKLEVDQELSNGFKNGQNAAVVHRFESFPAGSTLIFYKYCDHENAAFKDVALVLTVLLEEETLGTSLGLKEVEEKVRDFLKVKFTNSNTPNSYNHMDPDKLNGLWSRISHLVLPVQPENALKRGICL
The target in assay [20] is Alpha-bungarotoxin (Bungarus multicinctus) (UniProt P60615). Nature of the assay: compounds binding labelled alpha-BTX control protein – biochemical, small-molecule microarray, Alexa647 label, 635/667 nm fluorescence, artefact control for SMM control protein annotation, profiling panel (AID 1117). The following applies: alpha-BTX-A647 binding fluorescence, higher = more signal.
Alpha-bungarotoxin (Bungarus multicinctus), sequence (P60615 whole entry, looked up): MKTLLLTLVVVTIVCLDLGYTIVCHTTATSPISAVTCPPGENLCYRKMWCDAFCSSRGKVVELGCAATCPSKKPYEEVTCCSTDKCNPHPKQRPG

The structures appear in SMILES notation. Several values for one entry are separate records, joined by “and”; a condition that tells them apart may be missing. Equal values may be shown once. Activity calls are given as the source filed them.

Fibroblast growth factor 10 (Homo sapiens), sequence (O15520 whole entry, looked up): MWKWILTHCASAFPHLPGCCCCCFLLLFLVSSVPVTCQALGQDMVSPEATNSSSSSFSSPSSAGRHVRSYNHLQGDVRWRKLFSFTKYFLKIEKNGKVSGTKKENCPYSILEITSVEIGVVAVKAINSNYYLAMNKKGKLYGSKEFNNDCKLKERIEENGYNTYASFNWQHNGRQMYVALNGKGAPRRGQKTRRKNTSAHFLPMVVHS
Follistatin-related protein 3 (Homo sapiens), sequence (O95633 whole entry, looked up): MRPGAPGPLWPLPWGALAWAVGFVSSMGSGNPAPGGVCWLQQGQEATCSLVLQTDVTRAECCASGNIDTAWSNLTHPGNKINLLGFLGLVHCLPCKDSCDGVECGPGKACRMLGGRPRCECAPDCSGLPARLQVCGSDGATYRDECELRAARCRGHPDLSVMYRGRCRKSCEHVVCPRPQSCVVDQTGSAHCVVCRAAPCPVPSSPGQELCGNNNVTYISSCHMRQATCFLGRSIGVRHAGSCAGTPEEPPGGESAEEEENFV

Consider `C[C@@]1([C@@H](NC(=O)Cc2ccccc2)c2ccc(-c3ccccc3)cc2)C[C@H]1C1CCCCC1`, for which the composite z-score is 0.334 and 0.359 and 0.301 in assay [1]; 1.14 and 1.83 and -0.112 in assay [2]; 0.775 and 1.08 and 0.538 in [3]; 0.543 and 0.838 and 0.0825 in [5]; 0.271 and 0.234 and 0.826 in [6]; -0.0372 and 0.289 and -0.265 in assay [7]. In addition, the composite z-score is -0.008 and -0.172 and 0.156 in assay [8]; -0.193 and -0.286 and -0.719 in assay [9]; 1.3 and 1.08 and 0.556 in assay [10]; 0.208 and 0.778 and 1.16 in assay [11]; -0.109 and -0.069 and 0.118 in assay [13]; 1.7 and 1.95 and 1.63 in assay [14]. Besides, the composite z-score in assay [15] was 1.26 and 1.28 and 0.753; in assay [16] it was 0.631 and 1.04 and 0; in assay [17], 2.22 and 2.04 and -0.493; in [18], 0.292 and 1.37 and 1.17; in assay [19] it was -0.288 and -0.307 and 0.775; in assay [20] it was 1 and 0.582 and 1.93. The z-score in [4] was -4.09 (inactive) and -1.68 (inactive) and 0.868 (inactive); in [12], -2.39 and -1.33 and -0.271.

As for `CO[C@H]1COC(=O)CC=C[C@@H](C)COC(=O)[C@@H](OCc2ccccc2)C=C[C@@H]1C`, the composite z-score was 0.661 in assay [1]; -0.533 in [2]; -1.54 in [3]; 0.241 in [5]; 1.1 in [6]; 0.831 in assay [7]. Moreover, the composite z-score in [8] is 1.32; in assay [9], 0.644; in assay [10], 1.57; in [11], -0.418; in [13], 1.32; in assay [14], -0.779. Moreover, the composite z-score in assay [15] is -2.05; in assay [16], -0.34; in assay [17], 0.149; in assay [18] it was -0.378; in assay [19] it was 0.417; in assay [20], 0.205. In addition, the z-score in assay [4] was 0.19 (inactive); in assay [12], -0.0629.

Turning to `CCCC[C@@H]1CN2[C@H](c3ccc(Br)cc3)[C@@H](C)CC[C@H]2C(=O)O1`, the composite z-score in assay [1] was 0.186 and 0.254; in assay [2], -0.385 and -0.192; in [3] it was -0.492 and -0.707; in assay [5], 0.124 and 0.115; in [6], 0.0093 and -0.0119; in assay [7], 0.283 and 0.308. Also, the composite z-score in [8] is -0.427 and -0.351; in [9], 0.407 and -0.117; in assay [10] it was 0.574 and 0.485; in assay [11], -0.519 and 0.166; in assay [13], 0.189 and 0.327; in [14] it was -0.254 and -0.255. Further, the composite z-score was -0.329 and -0.334 in assay [15]; -0.232 and -0.104 in assay [16]; -0.273 and -0.138 in assay [17]; 0.153 and 0.0051 in [18]; 0.0737 and 0.259 in assay [19]; 0.412 and 0.575 in assay [20]. The z-score is -0.475 (inactive) and 0.405 (inactive) in [4]; -0.403 and -0.983 in [12].

Turning to `CCOC(=O)NN=C1C[C@@H](O)[C@@H](O)[C@@H]2[C@@H]3C(=O)N(Cc4ccc5c(c4)OCO5)C(=O)[C@@H]3CC[C@@H]12`, the composite z-score in assay [1] is 0.0867; in assay [2], -0.0464; in assay [3] it was -0.331; in assay [5], 0.0364; in assay [6], 0.424; in assay [7] it was 0.231. The composite z-score in [8] is -0.406; in assay [9], 0.0071; in [10], -0.134; in [11], 0.431; in assay [13], -0.0145; in assay [14] it was 0.257. In addition, the composite z-score in assay [15] is -0.727; in [16] it was -0.006; in assay [17], -0.0011; in assay [18], -0.252; in assay [19], 0.629; in assay [20] it was 0.619. Further, the z-score was 0.0278 (inactive) in [4] and -0.398 in [12].

With `C=CCN(CCCCC)C(=O)C(c1cccs1)N(C(=O)/C=C\C(=O)O)c1ccc(CCO)cc1` (stereo not given), the composite z-score was 0.274 and 0.158 in [1]; -0.273 and -0.247 in assay [2]; 0.748 and 0.789 in [3]; -1.8 and -1.08 in assay [5]; -1.01 and -0.785 in assay [6]; -1.79 and -1.62 in assay [7]. The composite z-score in assay [8] is -1.87 and -1.55; in assay [9], -2.83 and -1.55; in [10] it was -2.66 and -1.26; in [11], 0.0979 and -0.457; in assay [13], -3.06 and -2.73; in assay [14], -0.783 and -0.531. The composite z-score is 0.0708 and 0.542 in [15]; -0.284 and -0.211 in assay [16]; 0.289 and -0.154 in assay [17]; -0.23 and -0.241 in assay [18]; -0.755 and -0.0484 in [19]; -0.89 and -0.874 in assay [20]. Besides, the z-score in assay [4] is 0.748 (inactive) and 0.709 (inactive); in assay [12], -0.779 and -0.741.
